High-throughput results (PubChem BioAssay)
DT40 TDP1 no CPT: qHTS for Inhibitors of human tyrosyl-DNA phosphodiesterase 1 (TDP1): qHTS in cells in absence of CPT; DT40 Tdp1-/- hTDP1 cells, no CPT, ATP luminescence, 48 h; Potency, µM (titrated, usually from 46.2 µM), for the others: at the highest dose activity change, negative = growth inhibition, most hits filed as inhibitors; 420,000 tested, 15% active; AID 686978, 2013; note: potency is the fitted concentration of half-maximal effect; nearly all actives have a fitted effect of over 55% in size
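Chicken DT40 Tdp1-/- cells complemented with human TDP1, screened without camptothecin (DMSO vehicle only), 400 cells/well. Compounds pin-transferred, cells incubated at 37 °C for at least 48 hr. Growth read as ATP-dependent luminescence (CellTiter-Glo, 30 min at RT).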
12-LOX inh: ALOX12 (human) lipoxygenase inhibition. P18054. purified 12hLO, xylenol orange hydroperoxide absorbance. Potency, µM (top dose mostly 108 µM), inactives show at the highest dose activity change, negative = inhibition, usual class: inhibitors. 580,000 tested, 1.1% active. AID 1671190; note: potency is the fitted concentration of half-maximal effect
Target sequence (P18054 whole entry, looked up): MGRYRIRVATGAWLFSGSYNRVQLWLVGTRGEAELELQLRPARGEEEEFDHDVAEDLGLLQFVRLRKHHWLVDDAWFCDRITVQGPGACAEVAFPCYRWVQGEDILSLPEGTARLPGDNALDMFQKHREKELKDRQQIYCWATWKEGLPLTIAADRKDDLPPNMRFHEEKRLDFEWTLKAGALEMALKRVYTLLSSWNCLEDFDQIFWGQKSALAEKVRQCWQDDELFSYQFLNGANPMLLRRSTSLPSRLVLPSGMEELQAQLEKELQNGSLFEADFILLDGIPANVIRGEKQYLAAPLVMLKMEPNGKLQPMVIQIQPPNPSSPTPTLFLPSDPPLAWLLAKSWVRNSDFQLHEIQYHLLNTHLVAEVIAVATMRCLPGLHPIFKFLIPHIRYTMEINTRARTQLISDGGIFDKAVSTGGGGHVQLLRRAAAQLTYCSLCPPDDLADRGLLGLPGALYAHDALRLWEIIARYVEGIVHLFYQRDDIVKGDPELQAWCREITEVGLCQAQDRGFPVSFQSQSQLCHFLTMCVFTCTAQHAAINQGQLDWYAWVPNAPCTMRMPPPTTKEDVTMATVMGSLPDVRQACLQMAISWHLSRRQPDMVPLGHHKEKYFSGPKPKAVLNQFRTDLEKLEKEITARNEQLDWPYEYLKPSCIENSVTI
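Purified human 12hLO (150 nM final) in 25 mM Hepes, 0.01% Triton X-100, pH 7.0 was preincubated 15 min at room temperature with compound. Then 40 uM arachidonic acid was added, 30 min. Hydroperoxide was read by Fe-XO absorbance ratio 573/405 nm.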
HT1080-NT tox: kills 2HG-producing HT-1080-NT fibrosarcoma cells | HT-1080-NT fibrosarcoma viability, CellTiter-Glo ATP luminescence, 48 h | Potency, µM (titrated, usually from 46.1 µM), for the others: at the highest dose activity, negative = less viability, usual class: cytotoxic | 360,000 tested, 1.6% active;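 note: NT is the 2HG producing partner of a matched IDH1 knockdown line; potency is the fitted concentration of half-maximal effect; 0% = DMSO-treated cells and -100% = media-only wells without cells; nearly all actives have a fitted effect of over 55% in size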
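750 cells/well, RPMI + 5% FBS; 2 h settle, compound pin-transfer, 48 h at 37 degrees C. CellTiter-Glo 10 min RT, luminescence. Normalized to DMSO and media-only wells.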
IL-1B inflam inh: inhibitors of inflammasome signaling (IL-1 beta secretion) | THP-1 LPS/ATP IL-1B secretion, AlphaLISA, 16 h; active compounds read low | activity change, % at 57.5 µM | 360,000 tested, 4.7% active; in the data active = activity change below about -50%; inconclusive = mostly about -30% to -49%
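THP-1 cells pretreated 1 hr with compounds (up to 57.5 uM final), then stimulated with LPS (250 ng/mL final) plus ATP (1.25 mM final); secreted IL-1B measured by AlphaLISA after 16 hr, decreased signal indicating inhibition.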
TDP1 cell CPT: DT40-hTDP1 cell growth loss with CPT | chicken DT40 Tdp1-/-;hTDP1 cells + 20 nM CPT, ATP luminescence, 48 h | Potency, µM (top dose mostly 46.2 µM), for the others: top-dose activity change, negative = growth inhibition, hits mostly inhibitors | 420,000 tested, 12% active | AID 686979; note: potency is the fitted concentration of half-maximal effect; nearly all actives have a fitted effect of over 55% in size
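Chicken DT40 Tdp1-/- cells stably complemented with human TDP1 were seeded at 400 cells/well in medium containing 20 nM camptothecin, exposed to pin-transferred compounds, and grown at 37 °C for at least 48 hr. Viability was read as ATP luminescence.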
HT1080 IDH1KD tx: HT-1080 IDH1 knockdown cell toxicity (counter line); 360,000 tested, 2% active; Potency, µM (series often up to 46.1 µM), for inactives: top-dose activity, negative = toxicity, usual class: cytotoxic; HT-1080 IDH1 knockdown viability, ATP luminescence, 48 h;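 note: potency is the fitted concentration of half-maximal effect; 0% = DMSO wells and -100% = cell-free medium wells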
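IDH1KD HT-1080 cells, 750/well, RPMI + 5% FBS; compound pinned after 2 h settling; 48 h, 37 °C; CellTiter-Glo luminescence; % activity normalised to DMSO and no-cell wells; curves fitted, classed by r2 and efficacy.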
Active calls of the source: *; ? = inconclusive; nt = not tested or not shown; [ ] = dose if it differs, or a comment. The entries come from a sample that favours hits as a whole. Unless noted, calls come from the whole dose curve; as a rule, active = well fitted curve in the direction sought with a large enough effect; inconclusive = small, poorly fitted or top-dose-only effect, or another doubt; inactive = no such curve, though single readings can be large; an effect the other way counts as inactive or inconclusive. Unless noted, % is set by controls: 0 for no effect and ±100 for the full control effect.

SMILES | DT40 TDP1 no CPT | 12-LOX inh | HT1080-NT tox | IL-1B inflam inh | TDP1 cell CPT | HT1080 IDH1KD tx
Clc1ccc(N=c2ssnc2Cl)nc1 | 2.6µM* | ? | 6% | -14 | 3.3µM* | 14%
Cc1ccc(CN(C)C(=O)CN2CCCC2c2ccc3c(c2)OCCO3)cc1 (centres undefined) | nt | 22% | nt | nt | nt | nt
COc1ccc(NC(=O)CC2C(=O)N(c3ccc(C)cc3)C(=O)N2C2CCCCC2)cc1 (centres undefined) | -5% | -28% | nt | nt | 5% | nt
O=c1cc(N2CCC(Cc3ccccc3)CC2)[nH]c(=O)n1C1CCCCC1 | 16µM* | 0% | 10% | 24 | ? | 2%
CCN(CC)C(=O)[C@@H]1CCC[C@@H](NS(=O)(=O)c2ccccc2)CN(C)C(=O)C1 | nt | 30%[176 µM] | nt | nt | nt | nt
O=C(NNC1=C(C(=O)C(F)(F)F)CCC1)c1ccccc1Cl | 1µM* | 0% | 15µM* | 67 | 1.3µM* | ?
Cc1ccc(NS(=O)(=O)c2ccc(-c3cnc(C4CC4)o3)cc2)c(C)c1 | 1µM* | -27% | ? | 35 | 1.5µM* | 0.82µM*
COc1cccc(CN(C)C(=O)CNC(=O)c2sc3ccccc3c2Cl)c1OC | ? | 16% | -4% | -51* | ? | -17%
CC1CCN(S(=O)(=O)c2ccc3c(c2)oc(=O)n3CC(=O)N2CCCCC2)CC1 | 0% | 2% | nt | nt | 9% | nt
Cn1nnnc1SCC(=O)NC(=O)Cc1ccccc1 | 6.5µM* | 0% | 3% | 41 | 12µM* | 2%
CCOc1ccccc1NC(=O)C(CC(C)C)NC(=O)C1CCC(C)CC1 (centres undefined) | ? | -24% | 20% | 10 | 18µM* | 0%
COc1ccc(-c2cc(C(=O)N/N=C/c3cccnc3)c3ccccc3n2)cc1 | ? | 0% | ? | -12 | 9.2µM* | ?
CC(C)N1C[C@H](O)C[C@H]1c1nnc2n1CCN(C(=O)CCc1ccccc1)CC2 | nt | 43% | nt | nt | nt | nt
COCCN1CCC(N2CCN(S(=O)(=O)c3ccc(C(F)(F)F)cc3)CC2)C1=O (centres undefined) | nt | 6% | nt | nt | nt | nt
CCN1C(Nc2ccccc2)=NC[C@@H]1CC(C)C | 10% | 12% | -8% | 11 | 1% | -9%
COc1ccc2cc(/C=C/C(=O)c3cccs3)ccc2c1 | nt | 34% | nt | nt | nt | nt
COc1ccc(NC(=O)CCS(=O)(=O)c2nc(-c3ccc4c(c3)OCO4)cc(C(F)(F)F)n2)cc1 | 7.3µM* | -24% | nt | nt | 6.5µM* | nt
COc1ccc(NC(C)c2ccccc2)cc1 (centres undefined) | -1% | 5% | 10% | 10 | 2% | 12%
C[C@H]1C[C@H]2[C@@H]3CCC4=CC(=O)C=C[C@]4(C)[C@@]3(F)[C@@H](O)C[C@]2(C)[C@@]1(O)C(=O)CO | -11% | 8% | ? | -59* | -11% | 22%
Cc1cccn2c(=O)c3cc(S(=O)(=O)c4ccc(F)cc4)c(=N)n(Cc4ccco4)c3nc12 | ? | 10% | ? | -80* | ? | 23µM*
Cc1ccc(NC(=O)COC(=O)c2cccc(O)c2)c(Cl)c1 | nt | -20% | nt | nt | nt | nt
CN1/C(=C\C(=O)CSc2nncn2C)C(C)(C)c2ccccc21 | -5% | -26% | 12% | 10 | 17% | 8%
NS(=O)(=O)c1ccc(NC(=O)COC(=O)c2cc(Cl)ccc2[N+](=O)[O-])cc1 | -9% | 4% | 2% | 0 | -7% | -15%
COc1cc2c(NC3CCN(C)CC3)nc(N3CCCN(C)CC3)nc2cc1OCCOCCN(C)C | -29% | nt | nt | nt | ? | nt
CCC(=O)Oc1cc(C(C)(C)C)cc2cc(-c3nc(-c4ccc(OC)cc4OC)no3)c(=O)oc12 | 16µM* | 0% | nt | nt | ? | nt
O=C(Nc1ccc(O)cc1)c1cccc(Oc2ccc([N+](=O)[O-])cc2)c1 | 18µM* | -46% | ? | -68* | ? | ?
O=C(CN1CCN(C(=O)CCc2ncc(-c3c(F)cccc3F)o2)CC1)Nc1ccccc1Cl | nt | 23% | nt | nt | nt | nt
